Test results reported in PubChem BioAssay (NCATS).
Records with an inconclusive call do not appear. Entries that show only a call come without a potency. Calls of active or inactive are those of the source. Calls come from the whole dose curve; as a rule, active = well fitted cell-killing curve with a large enough effect; inconclusive = small, poorly fitted or top-dose-only effect; inactive = flat fitted curve, though single readings scatter.

Experiment: qHTS of pediatric cancer cell lines to identify multiple opportunities for drug repurposing: Confirmatory screen for BT-12 cells (AID 1347112);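 note: viability read after 48 h of compound exposure; nearly all actives have a fitted effect of over 55% in size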
Details: BT-12 rhabdoid tumor cells, viability; series mostly up to 45.9 µM
Source text: Drug repurposing or repositioning has been offered as a strategy for drug development in oncology programs. This approach has special potential for childhood cancers and other rare or orphan diseases, where the expected return on new drug development has been a disincentive to pharmaceuticals.
In this project we exploit the poly-pharmacology of drugs to discover new indications via phenotypic screening of a panel of 19 well-characterized cell lines derived from solid tumors seen in children and adolescents. The goal is to identify approved drugs with previously unrecognized anticancer properties that has the potential to reveal new mechanisms and biological processes involved in carcinogenesis or drug resistance. We employed a titration-based paradigm (quantitative high-throughput screening or qHTS), where all compounds were tested at multiple concentrations for their effect on cell viability. Concentration-response curves (CRCs) were derived directly from the primary screen, and both potency and efficacy values were used to identify compounds with robust bioactivity profiles. We screened the NIH Chemical Genomics Center (NCGC) Pharmaceutical Collection (NPC) and Mechanism Interrogation Plate (MIPE) small molecule collections of approved and investigational compounds against these cell lines; and measured metabolically active cells after 48 hours of compound treatment as a proxy for cell viability.
Assay Submitter: Nathalia J. Martinez, National Center for Advancing Translational Sciences, National Institutes of Health, Rockville, MD, USA; email: natalia.martinez@nih.gov
[1] Shen, M et al. Quantitative high-throughput phenotypic screening of pediatric cancer cell lines identifies multiple opportunities for drug repurposing. Oncotarget 2017 Dec 19;9(4):4758-4772. PMID 29435139.
The cells were obtained from University of North Carolina (UNC), Pediatric Preclinical Testing Program (PPT), and Coriell Institute (CI).
qHTS cell viability assay:
Cells were assayed in growth media at a density of 500-1,000 cells/well. Five microliters of cells were dispensed into 1,536-well, white, solid-bottom, TC-treated plates (Greiner Bio One) using a multidrop dispenser and incubated at 37 degrees C, 5% CO2, under a humidified atmosphere for 5 hours. Twenty-three nanoliters of compounds and controls (neutral control DMSO or positive control bortezomib at final concentration of 2.3 µM) were subsequently transferred by Kalypsys pintool. For primary screens, the MIPE collection was tested at 11-point dilutions (final concentrations range from 0.78 nM to 46 µM) and the NPC collection at 8-point dilutions (final concentrations range from 0.59 nM to 46 µM). Compounds tested in follow-up screens were assayed at 11-point dilutions. Cells were incubated for 48 hours, followed by addition of 3 µL of CellTiter-Glo (Promega). After a 15 min incubation at room temperature, samples were analyzed for luminescence intensity using a ViewLux High-throughput CCD imager equipped with clear filters.
Potency is the fitted concentration of half-maximal effect.

Structure (SMILES)	Potency
C[C@]12CCC(=O)C=C1CC[C@@H]1[C@@H]2[C@@H](O)C[C@@]2(C)[C@H]1CC[C@]2(O)C(=O)COC(=O)CCC(=O)O	inactive
CC(=O)OCC(=O)[C@@]1(O)[C@H](OC(C)=O)C[C@H]2[C@@H]3CCC4=CC(=O)C=C[C@]4(C)[C@@]3(F)[C@@H](O)C[C@@]21C	inactive
CC(=O)OCC(=O)[C@@]1(O)CCC2C3CCC4=CC(=O)CC[C@]4(C)C3[C@@H](O)C[C@@]21C (stereo partly drawn)	inactive
CCC1=C[C@@H]2CN(C1)Cc1c([nH]c3ccccc13)[C@@](C(=O)OC)(c1cc3c(cc1OC)N(C)[C@H]1[C@@](O)(C(=O)OC)[C@H](OC(C)=O)[C@]4(CC)C=CCN5CC[C@]31[C@@H]54)C2	0.0522 µM (active)
CO[C@@H]1[C@@H](OC)[C@H](C)[C@@](O)(CC(=O)O)O[C@H]1[C@H](C)[C@H]1O[C@@]2(CC[C@@](C)([C@H]3CC[C@@](C)([C@@H]4O[C@@H]([C@H]5O[C@](C)(O)[C@H](C)C[C@@H]5C)C[C@@H]4OC4C[C@H](OC)[C@@H](OC)[C@H](C)O4)O3)O2)C[C@H](O)[C@H]1C (stereo partly drawn)	0.657 µM (active)
CN(C)CCN(Cc1ccsc1)c1ccccn1	inactive
O=[N+]([O-])c1ccc(O)c2ncccc12	20.8 µM (active)
CCN(CC)CC(=O)OCC(=O)[C@@]1(O)CC[C@H]2[C@@H]3CCC4=CC(=O)CC[C@]4(C)[C@H]3[C@@H](O)C[C@@]21C	inactive
O=c1[nH]sc2cc(Cl)ccc12	16.5 µM (active)
CC(C)(C)CC(=O)OCC(=O)[C@@]1(O)CC[C@H]2[C@@H]3CCC4=CC(=O)C=C[C@]4(C)[C@H]3[C@@H](O)C[C@@]21C	inactive
C[C@H]1C[C@@H]2[C@H]([C@@H](O)C[C@@]3(C)[C@H]2CC[C@]3(O)C(=O)CO)[C@@]2(C)C=CC(=O)C=C12	inactive
CCCCC(CC)CNC(=O)CC(C)OC(=O)CCC(=O)O (stereo not drawn)	inactive
Cc1cc(OCCOCC[N+](C)(C)Cc2ccccc2)ccc1C(C)(C)CC(C)(C)C	13.1 µM (active)
CCC(=O)O[C@]1(C(=O)COC)[C@@H](C)C[C@H]2[C@@H]3CCC4=CC(=O)C=C[C@]4(C)C3(F)[C@@H](O)C[C@@]21C (stereo partly drawn)	inactive
Nc1c2ccccc2nc2ccccc12	3.69 µM (active)
CC(=O)O[C@@H]1C(=O)O[C@@H]2[C@H]1OC(=O)[C@@H]2OC(C)=O	inactive
Cc1ccc(C(=O)Oc2ccc(C(O)CNC(C)(C)C)cc2OC(=O)c2ccc(C)cc2)cc1 (stereo not drawn)	inactive
CCCCC(=O)OCC(=O)[C@H]1[C@H](C)C[C@H]2[C@@H]3C[C@H](F)C4=CC(=O)C=C[C@]4(C)[C@@]3(F)[C@@H](O)C[C@@]21C	14.7 µM (active)
CCOC(=O)O[C@]1(C(=O)OCCl)CC[C@H]2[C@@H]3CCC4=CC(=O)C=C[C@]4(C)[C@H]3[C@@H](O)C[C@@]21C	inactive
CCc1cc2cc(OC)c(OC)cc2c(Cc2ccccc2)n1	inactive
CCCC(=O)O[C@]1(C(=O)COC(=O)CC)CC[C@H]2[C@@H]3CCC4=CC(=O)CC[C@]4(C)[C@H]3[C@@H](O)C[C@@]21C	inactive
CC[C@@]1(O)C(=O)OCc2c1cc1n(c2=O)Cc2c-1nc1ccccc1c2/C=N/OC(C)(C)C	1.04 µM (active)
Nc1ccc2cc3ccc(N)cc3nc2c1	16.5 µM (active)
